{
  "source": "PubChem BioAssay (Tox21)",
  "note": "Results filed as inconclusive are left out. Active and inactive are the calls of the source. Unless noted, the call rests on the fitted dose curve; in most records, active means well fitted curve in the direction sought with a large enough effect in the repeat runs; inconclusive means weak or mixed curves; inactive means no such curve, though single readings can be large; an effect the other way counts as inactive or inconclusive. On the % scale 0 is the no-effect control and ±100 the full control effect.",
  "data": [
    {"target": "Thyrotropin-releasing hormone receptor (Homo sapiens) (UniProt P34981)", "sequence (P34981 whole entry, looked up)": "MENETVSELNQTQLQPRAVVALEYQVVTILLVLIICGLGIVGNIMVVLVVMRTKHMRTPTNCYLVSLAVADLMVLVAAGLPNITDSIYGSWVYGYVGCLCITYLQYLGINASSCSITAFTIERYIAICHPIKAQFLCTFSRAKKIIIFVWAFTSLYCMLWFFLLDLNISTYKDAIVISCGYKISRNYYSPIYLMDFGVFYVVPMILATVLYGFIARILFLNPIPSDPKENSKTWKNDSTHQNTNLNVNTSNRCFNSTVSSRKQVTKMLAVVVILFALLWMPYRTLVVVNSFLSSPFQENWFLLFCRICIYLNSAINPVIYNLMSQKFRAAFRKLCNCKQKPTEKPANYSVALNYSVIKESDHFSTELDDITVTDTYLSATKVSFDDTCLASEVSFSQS", "assay": "qHTS assay to identify small molecule agonists of the thyrotropin-releasing hormone receptor (TRHR) signaling pathway (AID 1346891; calls by dose curve)", "details": "TRHR-HEK293 calcium fluorescence, agonist mode; series mostly up to 57.6 µM; activation: at the top concentration", "summary_of_the_method": "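Screening of agonists relied on calcium signalling in HEK293 cells expressing human TRHR: dye loading 2 h at 37 °C preceded compound addition and a 3-min fluorescence time course.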", "values": [
      {"compound": "CN1C(C(=O)Nc2ccccn2)=C(O)c2sccc2S1(=O)=O", "activation": "-0.0245% [at 26.5 µM] (inactive)"},
      {"compound": "CC(C)(c1ccccc1)c1ccccc1", "activation": "2.07% (inactive)"},
      {"compound": "CN1C(=O)N(c2ccccc2Br)Cc2cnc(Nc3ccc4c(c3)OCC(CO)O4)nc21", "note": "(stereo not given)", "activation": "0.794% (inactive)"},
      {"compound": "O=C1c2ccccc2C(=O)N1CCc1noc(-c2ccc(CN3CCCCCC3)s2)n1", "activation": "0.309% (inactive)"},
      {"compound": "CCC1NC(=O)c2cc(S(N)(=O)=O)c(Cl)cc2N1", "note": "(stereo not given)", "activation": "-0.0475% [at 26.5 µM] (inactive)"},
      {"compound": "CC[C@]1(O)C[C@H]2CN(CCc3c([nH]c4ccccc34)[C@@](C(=O)OC)(c3cc4c(cc3OC)N(C=O)[C@H]3[C@@](O)(C(=O)OC)[C@H](OC(C)=O)[C@]5(CC)C=CCN6CC[C@]43[C@@H]65)C2)C1", "activation": "-0.264% [at 26.5 µM] (inactive)"},
      {"compound": "CCCCCCCCN", "activation": "0.0091% (inactive)"},
      {"compound": "CC1CC(C)C(=O)C1=O", "note": "(stereo not given)", "activation": "-0.357% (inactive)"},
      {"compound": "C[C@@]12CCC[C@H]1[C@@H]1CC[C@H]3C[C@@H](O)CC[C@]3(C)[C@H]1CC2", "activation": "-0.107% [at 26.5 µM] (inactive)"},
      {"compound": "O=C=Nc1cccc(C(F)(F)F)c1", "activation": "-0.0095% (inactive)"},
      {"compound": "N#[N+]c1ccc2c(S(=O)(=O)[O-])cccc2c1O", "activation": "-0.153% (inactive)"},
      {"compound": "CCC(C)COC(=O)CC(C)C", "note": "(stereo not given)", "activation": "0.0775% (inactive)"},
      {"compound": "CC[N+](CC)(CCNC(=O)C(=O)NCC[N+](CC)(CC)Cc1ccccc1Cl)Cc1ccccc1Cl", "activation": "-0.156% [at 26.5 µM] (inactive)"},
      {"compound": "O=C(CCc1ccc(O)cc1)c1c(O)cc(O)cc1O", "activation": "1.44% (inactive)"},
      {"compound": "Cc1cc(=O)c2c(O)c3c(O)cc(=O)c4c3c3c(cc(O)c1c23)C(C)(C)C=4O", "activation": "12.7% [at 11.8 µM] (inactive)"},
      {"compound": "COc1ccccc1Oc1c(NS(=O)(=O)c2ccc(C(C)(C)C)cc2)nc(-c2ncccn2)nc1OCCO", "activation": "-0.0152% [at 26.5 µM] (inactive)"},
      {"compound": "CC1=Nc2ccc3ccccc3c2C1(C)C", "activation": "3.94% (inactive)"},
      {"compound": "C=Cc1ccc(S(=O)(=O)O)cc1", "activation": "-0.24% (inactive)"},
      {"compound": "O=C(/C=C/c1ccccc1)OCCc1ccccc1", "activation": "-0.0186% (inactive)"},
      {"compound": "C=C(C)C(=O)OCCOCCOC(=O)C(=C)C", "activation": "-0.354% (inactive)"},
      {"compound": "Oc1cccc(O)c1O", "activation": "-0.0821% (inactive)"},
      {"compound": "O=c1cc(-c2ccccc2)oc2ccc3ccccc3c12", "activation": "0.409% (inactive)"},
      {"compound": "C[C@H]1C[C@H](O)c2ccsc2S1(=O)=O", "activation": "-0.0175% [at 26.5 µM] (inactive)"},
      {"compound": "OC(CCN1CCCC1)(c1ccccc1)C1CCCCC1", "note": "(stereo not given)", "activation": "-1.19% [at 26.5 µM] (inactive)"},
      {"compound": "Cc1cccc(O)c1N", "activation": "1.28% (inactive)"},
      {"compound": "CCCCCCCCOc1ccc(C(=O)O)cc1", "activation": "-0.467% (inactive)"},
      {"compound": "CCCCN1CCCC1C(=O)Nc1c(C)cc(C)cc1C", "note": "(stereo not given)", "activation": "-0.172% [at 26.5 µM] (inactive)"},
      {"compound": "O=C1c2ccccc2C(=O)C1c1nc2ccccc2c(Br)c1O", "activation": "0.0347% (inactive)"},
      {"compound": "CCOC(=O)c1ccccc1C(=C1C=C(Br)C(=O)C(Br)=C1)c1cc(Br)c(O)c(Br)c1", "activation": "7.74% [at 26.5 µM] (inactive)"},
      {"compound": "COC(=O)CCS", "activation": "0.321% (inactive)"},
      {"compound": "CCOC(=O)OC(C)OC(=O)[C@@H]1N2C(=O)[C@@H](NC(=O)[C@H](N)c3ccccc3)[C@H]2SC1(C)C", "note": "(stereo not given in full)", "activation": "-0.0128% [at 26.5 µM] (inactive)"},
      {"compound": "O=C1c2ccccc2C(=O)C1(O)O", "activation": "-0.0001% (inactive)"},
      {"compound": "CN1CCCN=C1COC(=O)C(O)(c1ccccc1)C1CCCCC1", "note": "(stereo not given)", "activation": "0.657% [at 26.5 µM] (inactive)"},
      {"compound": "CCCCCCCC/C=C\\CCCCCCCCO", "activation": "-0.381% (inactive)"}
    ]},
    {"test_system": "not listed separately", "assay": "Human pregnane X receptor (PXR) small molecule agonists, qHTS cell viability counter screen (AID 1346977); further: nearly all actives have a fitted effect of over 50% in size; further: potency means the concentration at half of the fitted maximal effect", "details": "PXR-Luc HepG2 viability, CellTiter-Fluor, 24 h; series mostly up to 92.4 µM; activity change, negative = cytotoxicity: at the top concentration", "summary_of_the_method": "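Tox21 qHTS format; PXR-Luc HepG2, 2,000/well, charcoal-stripped FBS 5%. Cpd exposure 24hr. Read: CellTiter-Fluor fluorescence, multiplexed with luciferase.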", "values": [
      {"compound": "O=[N+]([O-])c1ccc(O/N=C/c2cc(Br)c(O)c(Br)c2)c([N+](=O)[O-])c1", "Potency": "30.5 µM (active)"},
      {"compound": "O=C1NCCN1CCO", "activity change, negative = cytotoxicity": "2.91% (inactive)"},
      {"compound": "CC(=O)c1ccc([N+](=O)[O-])cc1", "activity change, negative = cytotoxicity": "0.865% (inactive)"},
      {"compound": "CC(=O)Nc1ccc(C)cc1C", "activity change, negative = cytotoxicity": "-0.617% (inactive)"},
      {"compound": "O=Cc1c2ccccc2c(Cl)c2ccccc12", "activity change, negative = cytotoxicity": "0.673% [at 42.5 µM] (inactive)"},
      {"compound": "CCC(C)COC(C)=O", "note": "(stereo not given)", "activity change, negative = cytotoxicity": "24.1% (inactive)"}
    ]},
    {"test_system": "not listed separately", "assay": "Caspase-3/7 induction in HepG2 cells by small molecules, qHTS assay (AID 1346978); further: nearly all actives have a fitted effect of over 15% in size; further: potency means the concentration at half of the fitted maximal effect", "details": "HepG2 caspase-3/7 activation, Caspase-Glo luminescence, 17 h; series mostly up to 92.4 µM; caspase activation: at the top concentration", "summary_of_the_method": "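Caspase-3/7 induction was measured by Caspase-Glo 3/7 luminescence (30 min, room temperature) after a 17 hr compound exposure of wild-type HepG2 cells seeded at 2,000 per well and pre-incubated 5 hr.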", "values": [
      {"compound": "CN1C(C(=O)Nc2ccccn2)=C(O)c2sccc2S1(=O)=O", "caspase activation": "-1.48% [at 42.5 µM] (inactive)"},
      {"compound": "CC(C)(c1ccccc1)c1ccccc1", "caspase activation": "-1.28% (inactive)"},
      {"compound": "O=[N+]([O-])c1ccc(O/N=C/c2cc(Br)c(O)c(Br)c2)c([N+](=O)[O-])c1", "caspase activation": "-9.96% (inactive)"},
      {"compound": "CN1C(=O)N(c2ccccc2Br)Cc2cnc(Nc3ccc4c(c3)OCC(CO)O4)nc21", "note": "(stereo not given)", "Potency": "6.11 µM (active)"},
      {"compound": "CCC1NC(=O)c2cc(S(N)(=O)=O)c(Cl)cc2N1", "note": "(stereo not given)", "caspase activation": "-2.13% [at 42.5 µM] (inactive)"},
      {"compound": "CC[C@]1(O)C[C@H]2CN(CCc3c([nH]c4ccccc34)[C@@](C(=O)OC)(c3cc4c(cc3OC)N(C=O)[C@H]3[C@@](O)(C(=O)OC)[C@H](OC(C)=O)[C@]5(CC)C=CCN6CC[C@]43[C@@H]65)C2)C1", "caspase activation": "1.6% [at 42.5 µM] (inactive)"},
      {"compound": "CCCCCCCCN", "caspase activation": "0.119% (inactive)"},
      {"compound": "O=C1NCCN1CCO", "caspase activation": "1.52% (inactive)"},
      {"compound": "CC(=O)c1ccc([N+](=O)[O-])cc1", "caspase activation": "0.192% (inactive)"},
      {"compound": "C[C@@]12CCC[C@H]1[C@@H]1CC[C@H]3C[C@@H](O)CC[C@]3(C)[C@H]1CC2", "caspase activation": "-0.0013% [at 42.5 µM] (inactive)"},
      {"compound": "CCC(C)COC(=O)CC(C)C", "note": "(stereo not given)", "caspase activation": "2.28% (inactive)"},
      {"compound": "CC[N+](CC)(CCNC(=O)C(=O)NCC[N+](CC)(CC)Cc1ccccc1Cl)Cc1ccccc1Cl", "caspase activation": "0.156% [at 42.5 µM] (inactive)"},
      {"compound": "O=C(CCc1ccc(O)cc1)c1c(O)cc(O)cc1O", "caspase activation": "-6.87% (inactive)"},
      {"compound": "CC(=O)Nc1ccc(C)cc1C", "caspase activation": "1.64% (inactive)"},
      {"compound": "Cc1cc(=O)c2c(O)c3c(O)cc(=O)c4c3c3c(cc(O)c1c23)C(C)(C)C=4O", "caspase activation": "-2.97% [at 19 µM] (inactive)"},
      {"compound": "COc1ccccc1Oc1c(NS(=O)(=O)c2ccc(C(C)(C)C)cc2)nc(-c2ncccn2)nc1OCCO", "caspase activation": "-1.79% [at 42.5 µM] (inactive)"},
      {"compound": "CC1=Nc2ccc3ccccc3c2C1(C)C", "caspase activation": "-0.852% (inactive)"},
      {"compound": "O=Cc1c2ccccc2c(Cl)c2ccccc12", "caspase activation": "0.705% [at 42.5 µM] (inactive)"},
      {"compound": "CCC(C)COC(C)=O", "note": "(stereo not given)", "caspase activation": "-1.43% (inactive)"},
      {"compound": "C=Cc1ccc(S(=O)(=O)O)cc1", "caspase activation": "-0.186% (inactive)"},
      {"compound": "C=C(C)C(=O)OCCOCCOC(=O)C(=C)C", "caspase activation": "-0.289% (inactive)"},
      {"compound": "Oc1cccc(O)c1O", "caspase activation": "-1.05% (inactive)"},
      {"compound": "OC(CCN1CCCC1)(c1ccccc1)C1CCCCC1", "note": "(stereo not given)", "caspase activation": "-1.38% [at 42.5 µM] (inactive)"},
      {"compound": "CCCCN1CCCC1C(=O)Nc1c(C)cc(C)cc1C", "note": "(stereo not given)", "caspase activation": "-0.186% [at 42.5 µM] (inactive)"},
      {"compound": "O=C1c2ccccc2C(=O)C1c1nc2ccccc2c(Br)c1O", "caspase activation": "-1.38% (inactive)"},
      {"compound": "CCOC(=O)c1ccccc1C(=C1C=C(Br)C(=O)C(Br)=C1)c1cc(Br)c(O)c(Br)c1", "caspase activation": "0.326% [at 42.5 µM] (inactive)"},
      {"compound": "COC(=O)CCS", "caspase activation": "-0.0838% (inactive)"},
      {"compound": "CCOC(=O)OC(C)OC(=O)[C@@H]1N2C(=O)[C@@H](NC(=O)[C@H](N)c3ccccc3)[C@H]2SC1(C)C", "note": "(stereo not given in full)", "caspase activation": "0.615% [at 42.5 µM] (inactive)"},
      {"compound": "CN1CCCN=C1COC(=O)C(O)(c1ccccc1)C1CCCCC1", "note": "(stereo not given)", "caspase activation": "0.454% [at 42.5 µM] (inactive)"},
      {"compound": "CCCCCCCC/C=C\\CCCCCCCCO", "caspase activation": "0.361% (inactive)"}
    ]}
  ]
}
